The target of test [1] is Thyrotropin receptor (Homo sapiens) (UniProt P16473). Kind of test: qHTS assay to identify small molecule agonists of the thyroid stimulating hormone receptor (TSHR) signaling pathway (AID 1224843). Further: nearly all actives have a fitted effect of over 45% in size. Summed up:
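Screening of the Tox21 10K collection used HEK293 cells engineered with TSHR at 800 cells per well. After a 30-min room-temperature compound exposure, HTRF cAMP reagents were added and fluorescence recorded 1 h later.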
A general note: In qHTS, concentration-response curves come from the screen itself.

A short description of test [2]: qHTS assay to identify small molecule agonists of the hypoxia (HIF-1) signaling pathway - cell viability counter screen (AID 1224844). Further: nearly all actives have a fitted effect of over 50% in size. Summed up:
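Tox21 10K compounds were added to HRE-bla ME-180 cells (0.5% dialyzed FBS) and incubated 17 hrs at 37C; ATP-based CellTiter-Glo luminescence then reported cell viability in the same wells.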

Test [3] is described as follows: qHTS assay to identify small molecule agonists of H2AX (AID 1224845; active means well fitted activation curve with a large enough effect in the signal ratio in the repeat runs, not every such curve was filed as active; the % refers to the signal ratio). Summed up:
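Phospho-H2AX Ser139 measured by HTRF (ex 320 nm; em 665 and 620 nm) after 24 hr antibody incubation. Compounds, 15 concentrations, 0.76% DMSO, were applied to CHO-K1 cells for 3hr at 37C before lysis.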

Test [4] is described as follows: qHTS assay to identify small molecule agonists of the hypoxia (HIF-1) signaling pathway (AID 1224846; active means well fitted activation curve with a large enough effect in the signal ratio in the repeat runs, not every such curve was filed as active; the % refers to the signal ratio). A digest of the protocol:
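Steps: seed ME-180 HRE-bla cells (2,000/well, 0.5% dialyzed FBS); incubate 5 hrs at 37C; pin-transfer compounds or DMSO; incubate 17 hrs; add LiveBLAzer B/G substrate CCF4-AM; measure reporter activation by FRET.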

The nature of test [5]: qHTS assay to identify small molecule agonists of H2AX - cell viability counter screen (AID 1224847). Further: nearly all actives have a fitted effect of over 30% in size. Further: potency means the concentration at half of the fitted maximal effect.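 On activity change, negative = cytotoxicity: wild-type CHO-K1 cells; top concentration of the series differs between compounds.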 A digest of the protocol:
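For this counter screen, overnight-attached CHO-K1 cells received test compounds (15 concentrations, 0.76% DMSO final); 3 hr later at 37C, CellTiter-Glo reagent was added and luminescence recorded after 30 min at room temperature.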

The nature of test [6]: qHTS assay to identify small molecule antagonists of the estrogen related receptor (ERR) signaling pathway from Tox21 library (AID 1224848; active means well fitted curve in the direction sought with a large enough effect in the repeat runs; an effect the other way counts as inactive or inconclusive; further: nearly all actives have a fitted effect of over 50% in size; further: potency means the concentration at half of the fitted maximal effect). A digest of the protocol:
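Antagonist-mode screen of the Tox21 10K library in an NTP-provided ERR reporter cell line; 18 h compound exposure at 37 C, luminescence measured with ONE-Glo.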

A short description of test [7]: qHTS assay to identify small molecule agonists of the estrogen related receptor (ERR) signaling pathway from Tox21 library (AID 1224849). Further: nearly all actives have a fitted effect of over 15% in size. To be noted: ERR reporter cell line, ONE-Glo luciferase, 18 h; at 92.4 µM (top of the series) unless noted. Summed up: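 Agonist signal is luciferase luminescence from an ERR reporter cell line treated 18 h at 37 C with DMSO-dissolved compounds, read 30 min after ONE-Glo addition at room temperature.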

A short description of test [8]: qHTS RealTime-Glo MT Cell Viability Assay in HepG2 cells - 24 hour (AID 1224867; active means well fitted curve in the direction sought with a large enough effect in the repeat runs; an effect the other way counts as inactive or inconclusive; further: nearly all actives have a fitted effect of over 50% in size). A digest of the protocol:
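Cells + NanoLuc/prosubstrate dispensed (600 cells/well) → 5 h at 37 C/5% CO2 → compounds in DMSO transferred → 40 h incubation at 37 C, luminescence read at 0, 8, 16, 24, 32, 40 h.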

Test [9] is described as follows: qHTS RealTime-Glo MT Cell Viability Assay in HEK293 cells - 32 hour (AID 1224868; active means well fitted curve in the direction sought with a large enough effect in the repeat runs; an effect the other way counts as inactive or inconclusive; further: top concentration of the series differs between compounds; nearly all actives have a fitted effect of over 50% in size). A digest of the protocol: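 Tox21 10K qHTS, HEK293, 600 cells/well, RealTime-Glo reagent co-dispensed with cells; 5 h preincubation, compound by pintool, 37 C, luminescence at 0–40 h.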
The nature of test [10]: A CellTox Green Cytotoxicity Assay to monitor cytotoxicity in HEK293 cells - 0 hour (AID 1224869; active means well fitted curve in the direction sought with a large enough effect in the repeat runs; an effect the other way counts as inactive or inconclusive; further: nearly all actives have a fitted effect of over 50% in size). A digest of the protocol:
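Cytotoxicity was tracked continuously in HEK293 cells by a DNA-binding dye excluded from viable cells. Compounds were transferred in DMSO 5 h after seeding; fluorescence was recorded at intervals up to 40 h.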

Values joined by “and” are separate entries in the source; they are usually repeats but may differ in a detail not shown here. Equal values may be shown once. Inconclusive results are not listed. More than one record can exist for a structure, and the calls need not agree. Active and inactive are the calls of the source. Unless noted, the call rests on the fitted dose curve.
On the % scale 0 is the no-effect control and ±100 the full control effect.

Sequence of Thyrotropin receptor (Homo sapiens) (P16473 whole entry, looked up): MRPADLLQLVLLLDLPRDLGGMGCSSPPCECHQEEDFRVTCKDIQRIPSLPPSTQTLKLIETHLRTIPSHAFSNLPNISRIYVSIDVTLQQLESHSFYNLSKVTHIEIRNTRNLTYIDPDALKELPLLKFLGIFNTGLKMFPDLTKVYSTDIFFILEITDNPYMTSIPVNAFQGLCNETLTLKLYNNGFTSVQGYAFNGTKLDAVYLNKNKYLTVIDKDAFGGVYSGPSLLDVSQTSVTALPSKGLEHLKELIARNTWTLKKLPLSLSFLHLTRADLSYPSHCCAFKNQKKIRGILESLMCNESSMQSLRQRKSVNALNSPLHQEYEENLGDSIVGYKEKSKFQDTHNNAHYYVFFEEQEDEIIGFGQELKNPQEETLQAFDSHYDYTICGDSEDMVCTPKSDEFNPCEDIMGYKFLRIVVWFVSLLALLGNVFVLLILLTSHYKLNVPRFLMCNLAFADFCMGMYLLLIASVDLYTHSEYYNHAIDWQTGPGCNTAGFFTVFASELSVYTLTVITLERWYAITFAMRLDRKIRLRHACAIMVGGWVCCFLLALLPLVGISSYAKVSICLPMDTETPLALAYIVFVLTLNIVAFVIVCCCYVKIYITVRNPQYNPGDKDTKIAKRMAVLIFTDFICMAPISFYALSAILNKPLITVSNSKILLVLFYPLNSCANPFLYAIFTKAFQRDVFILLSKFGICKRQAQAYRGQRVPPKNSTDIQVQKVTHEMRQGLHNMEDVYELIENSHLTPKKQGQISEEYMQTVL

In the case of `CCCCCCCCS(=O)(=O)Cl`, the Potency entry in test [1], in [2], in test [5], in test [6], in test [8] and in [9] was “inactive” in each case. Besides, the Potency entry in test [10] was “inactive”. Further, the compound was classed as inactive in [3] and in [4]. The activity change, positive = activation in [7] was 7.34% (inactive).

Regarding `CCc1cccc2c(CCO)c[nH]c12`, the Potency entry in test [1], in test [2], in [5], in [6], in test [8] and in test [9] was “inactive” throughout. Also, the Potency result in [10] is “inactive”. In addition, the result in [3] and in [4] was inactive. The activity change, positive = activation in test [7] is 6.5% [at 42.5 µM] (inactive).

Turning to `NS(=O)(=O)c1cc(C(=O)NN2C[C@H]3[C@H]4CCC(C4)[C@H]3C2)ccc1Cl`, the Potency entry in test [1], in test [2], in test [5], in test [6], in [8] and in [9] was “inactive” throughout. In addition, the Potency result in [10] was “inactive”. Besides, the call in test [3] and in test [4] was inactive. The activity change, positive = activation in [7] is -1.11% [at 42.5 µM] (inactive).

As to `CC(=O)N(CC(O)CO)c1c(I)c(C(=O)NCCO)c(I)c(C(=O)NCC(O)CO)c1I` (stereo not drawn), the Potency entry in [1], in test [2], in test [5], in test [6], in [8] and in [9] was “inactive” in each case. For the same compound, in test [10], the Potency result was “inactive”. The compound was classed as inactive in test [3] and in test [4]. Besides, in test [7], the activity change, positive = activation was 5.17% [at 42.5 µM] (inactive).

Consider `O=S(O)CO`, for which the Potency entry in test [1], in [2], in [5], in [6], in test [8] and in test [9] was “inactive” each time. The Potency entry in [10] was “inactive”. Further, the compound was classed as inactive in test [3] and in test [4]. Besides, the activity change, positive = activation in [7] is 4.77% (inactive).

As for `CCC=O`, the Potency result in test [1], in test [2], in [5], in test [6], in test [8] and in test [9] was “inactive” in each case. Moreover, in test [10], the Potency entry was “inactive”. The result in test [3] and in [4] was inactive. Further, in [7], the activity change, positive = activation is 0.85% (inactive).

`Cc1cccn2c(=O)c(-c3nnn[nH]3)cnc12`: the Potency result in [1] and in [5] was “inactive” each time. The activity change, negative = cytotoxicity in test [2] was -2.16% [at 15.8 µM] (inactive); in test [8], -2.42% [at 15.8 µM] (inactive). Moreover, the call in test [3] was inactive. For the same compound, the activation in [4] is -0.179% [at 15.8 µM] (inactive). Also, the activity, negative = inhibition in test [6] is 7.1% [at 19 µM] (inactive). Also, the activity change, positive = activation in test [7] was 4.72% [at 19 µM] (inactive). The activity change, negative = cytotoxic in [9] is -0.452% [at 15.8 µM] (inactive). The cytotoxicity in [10] is 3.94% [at 15.8 µM] (inactive).

On to `NC(=O)c1ccc([N+](=O)[O-])cc1`, for which the Potency result in test [1], in test [2], in test [5], in test [6], in test [8] and in [9] was “inactive” each time. Further, the Potency entry in test [10] was “inactive”. The result in [3] and in [4] was inactive. In addition, the activity change, positive = activation in test [7] is -5.69% (inactive).

As to `O=C(O)COc1nn(Cc2ccccc2)c2ccccc12`, the Potency result in [1], in test [2], in [5], in test [6], in test [8] and in test [9] was “inactive” in each case. Besides, in test [10], the Potency result was “inactive”. The compound was classed as inactive in test [3] and in test [4]. Further, in [7], the activity change, positive = activation is 0.25% [at 42.5 µM] (inactive).

As for `O=C1CCCN1C1CCCCC1`, the Potency result in test [1], in test [2], in [5], in test [6], in [8] and in test [9] was “inactive” in each case. Further, in test [10], the Potency entry was “inactive”. Also, the outcome in test [3] and in test [4] was inactive. Moreover, the activity change, positive = activation in [7] is -1.04% (inactive).

Regarding `COC(C)(C)CCCC(C)CC=O` (stereo not drawn), the Potency result in test [1], in test [2], in test [6], in test [8], in test [9] and in test [10] was “inactive” in each case. Moreover, the compound was called inactive in test [3] and in [4]. Moreover, the activity change, positive = activation in [7] was 8.65% (inactive).

`O=c1cc(CO)occ1O`: the Potency entry in [1], in [2], in [5], in test [6], in [8] and in [10] was “inactive” each time. In addition, the call in test [3] and in [4] was inactive. Also, in [7], the activity change, positive = activation is 3.24% [at 42.5 µM] (inactive).

For `CCCN1CCCC[C@H]1C(=O)Nc1c(C)cccc1C`, the Potency result in test [1], in test [2], in test [5], in [6], in test [8] and in test [10] was “inactive” in each case. For the same compound, the result in test [3] and in test [4] was inactive. For the same compound, the activity change, positive = activation in test [7] is 6.18% [at 42.5 µM] (inactive).

For the compound `CC(C)(c1ccc(O)cc1)c1ccc(O)cc1`, the Potency result in test [1], in [2], in test [8] and in test [10] was “inactive” each time. Also, the result in test [3] and in test [4] was inactive. Besides, the Potency entry in test [5] is “inactive and 103 µM (active)”; in test [6] it was 30.3 µM (active). The activity change, positive = activation in test [7] was -29.8% (inactive) and -30.2% (inactive).

`OC[C@]1(O)OC[C@@H](O)[C@H](O)[C@@H]1O`: the Potency entry in test [1], in [2], in test [5], in test [8], in [9] and in test [10] was “inactive” throughout. Moreover, the result in [3] and in [4] was inactive.

As to `N#Cc1ccc(C2CCCc3cncn32)cc1` (stereo not drawn), the Potency result in [1], in test [2], in [5], in [8], in test [9] and in test [10] was “inactive” throughout. Further, the compound was classed as inactive in test [3] and in test [4]. For the same compound, the activity change, positive = activation in [7] is -20.4% [at 42.5 µM] (inactive).

Consider `Cn1cc(S(C)=O)c(=O)c2ccc(F)cc21` (stereo not drawn), for which the Potency result in test [1], in test [2], in test [6], in [8], in test [9] and in test [10] was “inactive” throughout. Moreover, the compound was classed as inactive in [3] and in test [4]. Further, the activity change, positive = activation in test [7] was 0.0404% [at 42.5 µM] (inactive).

Turning to `C=C1CC[C@H]2C[C@@H]1C2(C)C`, the Potency entry in test [1], in [2], in test [5], in test [8], in [9] and in test [10] was “inactive” throughout. Further, the call in [3] and in test [4] was inactive.

As to `C[C@H]1C[C@@H](O)CC(C)(C)C1`, the Potency entry in [1], in [2], in test [6], in test [8] and in test [9] was “inactive” each time. Besides, the compound was classed as inactive in test [3] and in [4]. For the same compound, the activity change, positive = activation in test [7] is 0.742% (inactive).

(Values after PubChem BioAssay (Tox21).)
